# In PubChem BioAssay AID485313 (National Center for Advancing Translational Sciences (NCATS), 2010):
# Among all 320,000 compounds or so, about 7,600 (2.4%) were called active. Not shown: some 3% with an inconclusive outcome. The sample holds actives, similar compounds and a random draw of the others, so the mix is not that of the screen. A number with no mark means an inactive call. The call rests on the fitted dose curve; in most records, active means well fitted activation curve with a large enough effect; inconclusive means small, poorly fitted or top-dose-only effect; inactive means no such curve, though single readings can be large or run the other way.
# Test: qHTS Assay for NPC1 Promoter Activators; further: nearly all actives have a fitted effect of over 60% in size;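 on activation: reporter is driven by a mutant NPC1 promoter; % of control where 0% means no effect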
# Details: Huh7 NPC1 promoter luciferase reporter, 24 h; series mostly up to 9.22 µM; activation: at the top concentration
# Summary of the method: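 In 1536-well qHTS, Huh7 cells harboring an NPC1 promoter–luciferase construct received compound for 24 h; activation was quantified by luminescence following luciferase reagent addition.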
# Potency means the concentration at half of the fitted maximal effect.
Structure (SMILES),activation,Potency
Brc1ccc2nc(N3CCCC3)sc2c1,–,2000 nM (active)
COc1ccc2c(c1OC)C(=O)c1ccccc1C2=O,–,2820 nM (active)
CCN(CC(=O)Nc1ccc(OC)cc1)C(=O)CSCc1ccc(C)cc1,-3.4%,–
CN1CCN(S(=O)(=O)c2ccc(N3CCN(c4ccccc4O)CC3)c([N+](=O)[O-])c2)CC1,6.04%,–
COCCN(C(=O)CC1CCCCC1)c1c(N)n(CC(C)C)c(=O)[nH]c1=O,2.93%,–
CCOC(=O)c1ccc(NC(=O)C2CC(=O)N(c3ccc4c(c3)OCCO4)C2)cc1 (stereo not given),0.343%,–
CCOc1ccc2oc(C(=O)N(CC)CC(=O)Nc3ccc(NC(C)=O)cc3)c(C)c2c1,5.68%,–
Cc1ccccc1NC(=O)Cc1nc(COC(=O)c2ccc(C(F)(F)F)cc2)cs1,-2.66%,–
CC(=O)Nc1ccc(NC(=O)COc2ccc(-c3ccccc3)cc2)cc1,4.85%,–
CC(C)Cc1cc(C(=O)NCCc2ccccc2)no1,–,2820 nM (active)
CC(C)CCN1CCC(C)(NC(=O)c2ccccc2)C1=O (stereo not given),4.78%,–
O=C(Nc1ccccc1N1CCOCC1)c1ccncc1,1.48%,–
CC(C)Nc1ccc(-n2nc3ccccc3[n+]2[O-])cc1,–,355 nM (active)
COc1ccc(N(CCC(=O)NCCc2ccccc2)S(=O)(=O)c2ccc(C)cc2C)cc1,22.4%,–
CC(NC(=O)c1cccc(S(=O)(=O)N2CCc3ccccc3C2)c1)c1ccco1 (stereo not given),-1.49%,–
CCN(CC)CCn1c2c(c(SCC(=O)Nc3nc4ccccc4s3)nc1=O)CCCC2,0.104%,–
COc1ccc(-c2nnc3ccc(SCc4ccccc4)nn23)cc1,2.4%,–
O=C(Nc1ccc(NC(=O)c2cccs2)cn1)c1ccco1,–,316 nM (active)
COc1ccc(OC)c(S(=O)(=O)Nc2c(C)nn(C)c2C)c1,-2.56%,–
O=C1N/C(=N\N=C\c2ccco2)SC1Cc1ccc(F)cc1 (stereo not given),-12.3%,–
COc1ccc(CNC(=O)c2cc(=O)c3c(C)cc(C)cc3o2)cc1,1.79%,–
CCc1ccccc1OCC(=O)Nc1ccc(C)c(S(=O)(=O)N2CCCCCC2)c1,0.449%,–
N#Cc1cccc(NC(=O)C2CCCN(C(=O)c3ccc(Cl)cc3)C2)c1 (stereo not given),-8.08%,–
O=C(NCC1CCCO1)c1cc2c(s1)CCCC2 (stereo not given),12.7% [at 1.84 µM],–
Clc1ccc(-c2ncc3ccccn23)c(Cl)c1,-8.18%,–
CN(Cc1ccccc1)S(=O)(=O)c1nnc(NC(=O)c2ccccc2F)s1,1.08%,–
CC(C)C(=O)Nc1c(O)c2ccccc2[nH]c1=O,0.926%,–
Cc1cc(C)cc(NC(=O)C(OC(=O)c2ccc(O)cc2)c2ccccc2)c1 (stereo not given),0.458%,–
CCCCOC(=O)Nc1nnc(CC(=O)NCc2ccccc2)s1,-2.1%,–
O=C(COC(=O)c1ncc(Cl)c(Cl)c1Cl)NCc1ccccc1,0.917%,–
